Results filed as inconclusive are left out. Calls of active or inactive are those of the source. Unless noted, the call rests on the fitted dose curve; in most records, active means well fitted curve in the direction sought with a large enough effect; inconclusive means small, poorly fitted or top-dose-only effect, or another doubt; inactive means no such curve, though single readings can be large; an effect the other way counts as inactive or inconclusive.
Experiments:
[1] = Inducers of the Endoplasmic Reticulum Stress Response (ERSR) in human glioma: Validation (AID 504836)
Method in brief: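 Stably transfected U87-MG glioma cells carrying a GRP78-based luciferase sensor; 16 h compound incubation. Luminescence end-point read 10 min after Bright-Glo addition at room temperature.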

[2] = qHTS for Inhibitors of the Functional Ribonucleoprotein Complex (vRNP) of Lassa (LASV) Arenavirus: LASV Primary Screen - GLuc reporter signal (AID 1347082; calls by dose curve; tested in HEK293 reporter line; further: series mostly up to about 57 µM; nearly all actives have a fitted effect of over 60% in size)
[3] = qHTS for Inhibitors of the Functional Ribonucleoprotein Complex (vRNP) of Lassa (LASV) Arenavirus: Viability assay - alamar blue signal for LASV Primary Screen (AID 1347083; calls by dose curve; tested in HEK293 reporter line; further: series mostly up to about 57 µM; nearly all actives have a fitted effect of over 80% in size)
[4] = qHTS for Inhibitors of the Functional Ribonucleoprotein Complex (vRNP) of Lymphocytic Choriomeningitis Arenaviruses (LCMV): Viability assay - alamar blue signal for LCMV Primary Screen (AID 1347085; calls by dose curve; tested in HEK293 reporter line; further: series mostly up to about 57 µM; nearly all actives have a fitted effect of over 80% in size)
[5] = molecular target: Nucleoprotein (Lymphocytic choriomeningitis virus (strain Armstrong)) (UniProt P09992); experiment: qHTS for Inhibitors of the Functional Ribonucleoprotein Complex (vRNP) of Lymphocytic Choriomeningitis Arenaviruses (LCMV): LCMV Primary Screen - GLuc reporter signal (AID 1347086; calls by dose curve; further: series mostly up to about 57 µM; nearly all actives have a fitted effect of over 70% in size)
Nucleoprotein (Lymphocytic choriomeningitis virus (strain Armstrong)), sequence (P09992 whole entry, looked up): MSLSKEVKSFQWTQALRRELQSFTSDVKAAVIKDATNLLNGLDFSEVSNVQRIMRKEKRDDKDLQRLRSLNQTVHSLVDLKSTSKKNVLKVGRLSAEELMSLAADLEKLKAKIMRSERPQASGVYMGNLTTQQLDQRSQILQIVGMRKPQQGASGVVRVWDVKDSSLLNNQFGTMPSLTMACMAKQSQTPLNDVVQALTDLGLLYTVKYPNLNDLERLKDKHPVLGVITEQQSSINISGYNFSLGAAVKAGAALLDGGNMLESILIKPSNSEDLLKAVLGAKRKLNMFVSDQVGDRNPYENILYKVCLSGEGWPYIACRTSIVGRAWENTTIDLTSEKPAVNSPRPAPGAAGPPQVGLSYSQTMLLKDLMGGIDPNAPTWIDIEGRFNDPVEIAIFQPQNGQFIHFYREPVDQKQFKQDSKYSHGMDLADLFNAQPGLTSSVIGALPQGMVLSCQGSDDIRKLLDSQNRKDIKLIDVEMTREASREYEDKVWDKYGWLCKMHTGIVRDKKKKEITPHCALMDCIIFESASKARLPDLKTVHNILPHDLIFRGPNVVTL

[6] = molecular target: Alpha-galactosidase (Coffea arabica) (UniProt Q42656); experiment: Counterscreen for Glucocerebrosidase Inhibitors: qHTS Assay for Coffee Bean alpha-Galactosidase at pH 4.5 (AID 957); further: series mostly up to about 77 µM
Alpha-galactosidase (Coffea arabica), sequence (Q42656 whole entry, looked up): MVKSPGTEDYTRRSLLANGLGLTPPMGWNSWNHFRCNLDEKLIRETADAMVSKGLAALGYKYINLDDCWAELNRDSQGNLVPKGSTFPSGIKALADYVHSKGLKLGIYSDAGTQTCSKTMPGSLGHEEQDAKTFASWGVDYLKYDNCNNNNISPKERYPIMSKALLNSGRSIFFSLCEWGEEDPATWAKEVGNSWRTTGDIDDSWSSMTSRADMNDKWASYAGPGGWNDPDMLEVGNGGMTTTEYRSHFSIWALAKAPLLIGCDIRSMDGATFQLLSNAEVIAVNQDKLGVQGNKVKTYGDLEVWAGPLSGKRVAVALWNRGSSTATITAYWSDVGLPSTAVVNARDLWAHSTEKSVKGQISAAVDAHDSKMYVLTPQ
Method in brief: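 Enzyme is added first (2 nM final), then compounds titrated from 0.7 nM to 77 uM, then 80 uM 4-methylumbelliferyl alpha-D-galactopyranoside; after 20 min at room temperature a pH 10 NaOH/glycine stop precedes fluorescence reading at 365/440 nm.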

[7] = molecular target: Alpha-galactosidase (Coffea arabica) (UniProt Q42656); experiment: Counterscreen for Glucocerebrosidase Inhibitors: qHTS Assay for Coffee Bean alpha-Galactosidase at pH 5.9 (AID 998)
Method in brief: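 Enzyme 2 nM + cpd (0.7 nM–77 uM titration) + 4-MU-alpha-Gal 80 uM, pH 5.9 citrate/Tween-20, RT 20 min, NaOH/glycine stop pH 10, fluor 365/440. Normalized to no-enzyme and full-activity controls; Hill-fit AC50.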

[8] = molecular target: Ubiquitin carboxyl-terminal hydrolase 1 (Homo sapiens) (UniProt O94782); experiment: Inhibitors of USP1/UAF1: Pilot qHTS (AID 504865);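 further: rhodamine fluorescence freed from ubiquitin-rhodamine substrate followed over time; top concentration of the series differs between compounds; nearly all actives have a fitted effect of over 35% in size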
Ubiquitin carboxyl-terminal hydrolase 1 (Homo sapiens), sequence (O94782 whole entry, looked up): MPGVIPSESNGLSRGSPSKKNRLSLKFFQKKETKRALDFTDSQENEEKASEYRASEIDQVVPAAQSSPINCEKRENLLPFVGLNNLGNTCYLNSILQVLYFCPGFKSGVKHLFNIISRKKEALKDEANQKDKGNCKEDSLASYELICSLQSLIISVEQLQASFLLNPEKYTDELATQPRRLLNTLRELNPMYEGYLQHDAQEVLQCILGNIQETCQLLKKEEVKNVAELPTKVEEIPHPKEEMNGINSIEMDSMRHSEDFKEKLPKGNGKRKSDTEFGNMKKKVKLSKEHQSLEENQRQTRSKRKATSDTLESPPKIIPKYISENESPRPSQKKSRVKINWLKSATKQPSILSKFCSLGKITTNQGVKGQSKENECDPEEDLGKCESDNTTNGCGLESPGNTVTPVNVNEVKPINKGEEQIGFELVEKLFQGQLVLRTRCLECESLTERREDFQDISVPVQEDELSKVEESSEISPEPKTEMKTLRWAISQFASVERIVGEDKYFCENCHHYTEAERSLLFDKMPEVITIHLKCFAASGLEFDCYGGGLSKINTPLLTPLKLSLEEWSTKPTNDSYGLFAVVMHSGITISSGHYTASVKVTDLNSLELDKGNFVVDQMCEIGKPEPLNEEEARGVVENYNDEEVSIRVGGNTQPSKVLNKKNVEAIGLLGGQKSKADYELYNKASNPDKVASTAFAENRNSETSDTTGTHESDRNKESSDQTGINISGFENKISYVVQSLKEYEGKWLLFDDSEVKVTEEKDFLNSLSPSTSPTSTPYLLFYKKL
Method in brief: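 USP1/UAF1 complex (1nM) preincubated with compound 15 min at room temperature, then Ub-Rho substrate (150nM final) added. Fluorescence read kinetically at 480/540 nm, 6 reads every 60 seconds. Buffer: 50mM HEPES pH 7.8, 0.5mM EDTA, 0.1 mg/ml BSA, 1mM TCEP, 0.01% Tween-20.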

[9] = molecular target: Arylsulfatase A (Homo sapiens) (UniProt P15289); experiment: qHTS screen for enhancers of Arylsulfatase A (ASA1): LOPAC Validation Assay (AID 720538)
Arylsulfatase A (Homo sapiens), sequence (P15289 whole entry, looked up): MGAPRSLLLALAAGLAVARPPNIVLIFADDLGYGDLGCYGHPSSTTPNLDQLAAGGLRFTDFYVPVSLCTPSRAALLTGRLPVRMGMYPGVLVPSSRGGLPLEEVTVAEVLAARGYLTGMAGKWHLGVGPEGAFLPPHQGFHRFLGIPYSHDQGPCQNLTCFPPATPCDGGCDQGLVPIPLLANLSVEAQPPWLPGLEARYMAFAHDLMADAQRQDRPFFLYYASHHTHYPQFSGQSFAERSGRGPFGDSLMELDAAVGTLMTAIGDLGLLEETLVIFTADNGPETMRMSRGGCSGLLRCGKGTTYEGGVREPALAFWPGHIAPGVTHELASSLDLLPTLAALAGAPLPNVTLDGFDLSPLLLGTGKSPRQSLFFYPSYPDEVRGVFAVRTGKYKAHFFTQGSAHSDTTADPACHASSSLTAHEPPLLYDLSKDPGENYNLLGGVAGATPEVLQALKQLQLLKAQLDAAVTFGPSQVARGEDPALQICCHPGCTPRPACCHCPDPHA
Method in brief: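 SV40-transformed skin fibroblasts from an MLD patient (ASA-I179S) were treated with compounds for 48h at 37 degree C, then lysed with 0.5mM pNCS final substrate for 14h at room temperature; NaOH stop, fluorescence read (Ex=525 nm; Em=598 nm).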

Measured: Potency

CN1CC(O)C(O)C(O)C1CO (stereo unspecified)
inactive: [1] | [2] | [3] | [4] | [5]

N[C@@H](Cn1ccc(=O)c(O)c1)C(=O)O
inactive: [1] | [2] | [3] | [4] | [5]

CC(N)(Cc1ccc(O)cc1)C(=O)O (stereo unspecified)
inactive: [1] | [2] | [3] | [4] | [5]

C[C@H]1CC2C3CCC4=CC(=O)C=C[C@]4(C)[C@@]3(Cl)[C@@H](O)C[C@]2(C)[C@@]1(O)C(=O)CO (stereo partly specified)
inactive: [1] | [2] | [3] | [4] | [5]

O=C(c1ccc2c(c1)OCCO2)N1CCCCC1
inactive: [1] | [2] | [3] | [4] | [5]

Cc1nn(-c2ccccc2)c(C)c1/C=N/N1CCN(Cc2ccccc2)CC1
inactive: [1] | [2] | [3] | [4] | [5]

CC(=O)SC1CC2=CC(=O)CC[C@]2(C)C2CC[C@@]3(C)C(CC[C@@]34CCC(=O)O4)C12 (stereo partly specified)
inactive: [1] | [2] | [3] | [4] | [5]

COc1cc2nc(N3CCN(C(=O)OCc4ccccc4)C(C(=O)NC(C)(C)C)C3)nc(N)c2cc1OC (stereo unspecified)
inactive: [1] | [2] | [3] | [4] | [5]

CN(C)c1ccc(/C=C2\C(=O)Nc3ccccc32)cc1
inactive: [1] | [2] | [3] | [4] | [5]

OC[C@H]1O[C@H](n2cnc3c(N[C@H]4CCC[C@@H]4O)ncnc32)[C@H](O)[C@@H]1O
inactive: [1] | [2] | [3] | [4] | [5]

CNc1ncnc2c1ncn2[C@@H]1O[C@H](CO)[C@@H](O)[C@H]1O
inactive: [1] | [2] | [3] | [4] | [5]

OC[C@H]1O[C@@H](n2cnc3c(Nc4ccccc4)ncnc32)[C@H](O)[C@@H]1O
inactive: [1] | [2] | [3] | [4] | [5]

Nc1ncnc2c1ncn2[C@@H]1O[C@H](COP(=O)(O)OP(=O)(O)OP(=O)(O)OP(=O)(O)OC[C@@H]2O[C@H](n3cnc4c(N)ncnc43)[C@@H](O)[C@H]2O)[C@@H](O)[C@H]1O
inactive: [1] | [2] | [3] | [4] | [5]

O=c1ccn([C@@H]2O[C@H](COP(=O)(O)OP(=O)(O)O)[C@@H](O)[C@H]2O)c(=O)[nH]1
inactive: [1] | [2] | [3] | [4] | [5]

C[C@](Cc1ccc(O)c(O)c1)(NN)C(=O)O
inactive: [1] | [2] | [3] | [4] | [5]

N[C@H](C(=O)O)[C@H](Cc1ccccc1)C(=O)O
inactive: [1] | [2] | [3] | [4] | [5]

C=C1C[C@@]23CC[C@H]4[C@@](C)(CCC[C@@]4(C)C(=O)O)[C@@H]2CC[C@]1(O)C3
inactive: [1] | [2] | [3] | [4] | [5]

CC(C)[C@@H]1CC[C@@H](C)C[C@@H]1P(=O)(c1ccccc1)c1ccccc1
inactive: [1] | [2] | [3] | [4] | [5]

O=C(O)C1=CC(=C(c2ccc(O)c(C(=O)O)c2)c2ccc(O)c(C(=O)O)c2)C=CC1=O
not listed: [8] | [9]
inactive: all other assays above

CO/S(=N\S(=O)(=O)c1ccc(Cl)cc1)c1ccc([N+](=O)[O-])cc1 (stereo unspecified)
inactive: [1] | [2] | [3] | [4] | [5]

C=CC(C)=C[C@@]1(C)SC(=O)C(C)=C1O
inactive: [1] | [2] | [3] | [4] | [5]

CCCn1c(=O)c2[nH]c(-c3ccc(OCC(=O)NCCN)cc3)nc2n(CCC)c1=O
not listed: [8] | [9]
inactive: all other assays above

CC(C)Cn1c(=O)n(C)c(=O)c2[nH]cnc21
not listed: [8] | [9]
inactive: all other assays above

CN1C2CC(OC(=O)[C@H](CO)c3ccccc3)CC1C1OC12 (stereo partly specified)
not listed: [6] | [7] | [9]
inactive: all other assays above

NC(=S)c1ccc[n+]([C@@H]2O[C@@H](COP(=O)([O-])OP(=O)(O)OC[C@H]3O[C@@H](n4cnc5c(N)ncnc54)[C@H](OP(=O)(O)O)[C@@H]3O)C(O)C2O)c1 (stereo partly specified)
inactive: [1] | [2] | [3] | [4] | [5]

CN(C)S(=O)(=O)c1ccc2c(c1)/C(=C/c1cc3c([nH]1)CCCC3)C(=O)N2
not listed: [8] | [9]
inactive: all other assays above

Nc1nc2c(nc(Br)n2C2OC3COP(=O)(O)O[C@@H]3C2O)c(=O)[nH]1 (stereo partly specified)
inactive: [1] | [2] | [3] | [4] | [5]

CCN1C(=O)C=CC1=O
not listed: [8] | [9]
inactive: all other assays above

Nc1ccc2c3c(cccc13)C(=O)NC2=O
not listed: [8] | [9]
inactive: all other assays above

CN1CCc2cc(NC(=O)Nc3cccnc3)ccc21
not listed: [8] | [9]
inactive: all other assays above

COc1ccc(CCN(C)CCc2ccc(OC)c(OC)c2)cc1OC
not listed: [8] | [9]
inactive: all other assays above

C#CC(N)CCC(=O)O (stereo unspecified)
inactive: [1] | [2] | [3] | [4] | [5]

COc1cccc2c1[C@@H]1CN(CCCCn3c(=O)[nH]c4c(sc5ncc(-c6ccccc6)nc54)c3=O)C[C@@H]1CO2
inactive: [1] | [2] | [3] | [4] | [5]

c1ccc(CN2CCC3(CCCc4ccccc43)CC2)cc1
not listed: [8] | [9]
inactive: all other assays above

COc1ccc(CCn2nnnc2C2(c3ccc(C)cc3)CC2)cc1
inactive: [1] | [2] | [3] | [4] | [5]

Cc1cc(Cn2cnc3c2C[C@@H](C(=O)O)N(C(=O)C(c2ccccc2)c2ccccc2)C3)ccc1N
inactive: [1] | [2] | [3] | [4] | [5]

N[C@H](C(=O)O)c1cc(O)cc(O)c1
not listed: [8] | [9]
inactive: all other assays above

Nc1ncnc2c1ncn2C1CCCC1
not listed: [8] | [9]
inactive: all other assays above

CC(O)C(O)[C@H]1CNc2nc(N)[nH]c(=O)c2N1 (stereo partly specified)
inactive: [1] | [2] | [3] | [4] | [5]

CN=C(N)NCCC[C@H](N)C(=O)O
not listed: [8] | [9]
inactive: all other assays above

NC(N)=[N+]1CCc2ccccc2C1
not listed: [8] | [9]
inactive: all other assays above

CN=c1nc(-c2ccccc2)n(-c2ccccc2)s1
not listed: [8] | [9]
inactive: all other assays above

O=c1c2ccccc2nc2n1CCc1c-2[nH]c2ccccc12
not listed: [8] | [9]
inactive: all other assays above

Brc1ccc([C@H]2CN3CCSC3=N2)cc1
not listed: [8] | [9]
inactive: all other assays above

CC[C@@H]1Cc2cc(O)ccc2C2=C1c1ccc(O)cc1C[C@H]2CC
not listed: [8] | [9]
inactive: all other assays above

CC(C)[C@H](NC(=O)OCc1ccccc1)C(=O)N[C@H](C=O)Cc1ccccc1
not listed: [8] | [9]
inactive: all other assays above

CCc1ccc2c(-c3cccc(Cl)c3)nc(=O)n(CC)c2n1
inactive: [1] | [2] | [3] | [4] | [5]

Nc1nc(SCc2ccc([N+](=O)[O-])cc2)c2ncn([C@@H]3O[C@H](CO)[C@@H](O)[C@H]3O)c2n1
inactive: [1] | [2] | [3] | [4] | [5]

NC(=NCc1ccccc1)NC(=O)c1nc(Cl)c(N)nc1N
not listed: [8] | [9]
inactive: all other assays above

Cc1nc2n(c(=O)c1CCN1CCC(c3noc4cc(F)ccc34)CC1)CCCC2O (stereo unspecified)
inactive: [1] | [2] | [3] | [4] | [5]

NCC1OC(O[C@H]2[C@H](O)[C@@H](OC3C(O)C(N)CC(N)C3OC3OC(CO)C(O)C(O)C3N)O[C@@H]2CO)C(N)C(O)C1O (stereo partly specified)
not listed: [6] | [7]
inactive: all other assays above

CC(=O)O[C@H]1C[C@@H]2CC[C@@H]3[C@H](CC[C@@]4(C)[C@H]3C[C@H]([N+]3(C)CCCCC3)[C@@H]4OC(C)=O)[C@@]2(C)C[C@@H]1[N+]1(C)CCCCC1
not listed: [6] | [7]
inactive: all other assays above

OCC1O[C@H]([S-])[C@H](O)[C@@H](O)[C@@H]1O.[Au+] (stereo partly specified)
inactive: [1] | [2] | [3] | [4] | [5]

NC[C@H]1O[C@@H](n2cnc3c(N)ncnc32)[C@H](O)[C@@H]1O
inactive: [1] | [2] | [3] | [4] | [5]

CCCCCCC(=O)OC1CC(C)(C)NC(C)(C)C1
not listed: [6] | [7] | [8]
inactive: all other assays above

NCCNC(=O)c1ncsc1-c1cccc(F)c1
not listed: [8] | [9]
inactive: all other assays above
